In PubChem BioAssay (NCI):
The panel holds about 83,000 compounds, 20% with a hit somewhere; the sample as a whole holds those more often.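 Step 1: grow cells in 96-well plates. Step 2: add test compound at a single concentration. Step 3: incubate 48 h. Step 4: record percent growth.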 Unmarked numbers belong to inactive results. Active and inactive are the calls of the source. Rule for the calls: active = growth percent below 10; inactive = the rest.

How the values were obtained:
Assay in all cases: NCI-60 one-dose screen, 48 h (100 = growth as untreated, 0 = no growth, -100 = all killed)
Details in all cases: 10 µM
[1] = system: K-562 leukemia
[2] = system: MALME-3M melanoma
[3] = system: MDA-MB-231 breast
[4] = system: RXF 393 renal
[5] = system: SF-268 CNS
[6] = system: SF-295 CNS
[7] = system: SF-539 CNS
[8] = system: UACC-257 melanoma
[9] = system: M14 melanoma
[10] = system: HCT-15 colon

N=C(N)c1ccc(-c2ccc(-c3cccs3)s2)s1
growth [1]: -68% (active)
growth [2]: -73.9% (active)
growth [3]: -74.3% (active)
growth [4]: -91.7% (active)
growth [5]: -29.3% (active)
growth [6]: -79.5% (active)
growth [7]: 25.9%
growth [8]: -68.5% (active)
growth [9]: -79.5% (active)
growth [10]: -68.4% (active)

N#CCCN(NC(=O)OCc1ccccc1)C(=O)OCc1ccccc1
growth [1]: 106%
growth [2]: 105%
growth [3]: 113%
growth [4]: 111%
growth [5]: 106%
growth [6]: 99.1%
growth [7]: 106%
growth [8]: 107%
growth [9]: 103%
growth [10]: 107%

COc1cc(Cl)cc(-c2nn(-c3cccc(NC(=O)c4ccc(Cl)c(Cl)c4)c3)cc2-c2ccncc2)c1
growth [1]: 46.3%
growth [2]: 96.4%
growth [3]: 33.9%
growth [4]: 59.2%
growth [5]: 82.4%
growth [6]: 36.1%
growth [7]: 74.5%
growth [8]: 84.2%
growth [9]: 68.9%
growth [10]: 57.9%

COC(=O)[C@@H]1[C@H](O)[C@H](C)[C@H](O)[C@@](C)(O)/C=C\C=C(C)C(=O)Nc2c(C)c(OC(C)=O)c3c(c2O)C(=O)C(C)=C2OCOC(=C23)C(C)=C[C@@](C)(O)[C@H](O)[C@@H](C)[C@H]1OC(C)=O
growth [1]: 89%
growth [2]: 101%
growth [3]: 98.8%
growth [4]: 104%
growth [5]: 113%
growth [6]: 98%
growth [7]: 100%
growth [8]: 107%
growth [9]: 122%
growth [10]: 74.7%

c1ccc2c(-c3nc(N4CCOCC4)c4c5c(sc4n3)CCCCCC5)cccc2c1
growth [1]: 115%
growth [2]: 97%
growth [3]: 96.7%
growth [4]: 95.9%
growth [5]: 102%
growth [6]: 98.1%
growth [7]: 98.9%
growth [8]: 110%
growth [9]: 110%
growth [10]: 100%

O=[N+]([O-])c1ccc(N/N=C/c2cccc3ccccc23)nc1
growth [1]: 85.4%
growth [2]: 168%
growth [3]: 101%
growth [4]: 112%
growth [5]: 121%
growth [6]: 126%
growth [7]: 102%
growth [8]: 102%
growth [9]: 104%
growth [10]: 91.1%

FC(F)(F)c1ccc(-c2cnc(Cl)nc2N2CCC3(CC2)OCCO3)cc1
growth [1]: 93.2%
growth [2]: 78.4%
growth [3]: 102%
growth [4]: 105%
growth [5]: 93.5%
growth [6]: 89.7%
growth [7]: 99.3%
growth [8]: 106%
growth [9]: 96.6%
growth [10]: 93.6%

Cc1ccc(C(=O)N2C/C(=C/c3ccccc3)C(=O)/C(=C/c3ccccc3)C2)cc1
growth [1]: 5.67% (active)
growth [2]: 60.3%
growth [3]: 53.4%
growth [4]: 31.3%
growth [5]: 66.4%
growth [6]: 56.1%
growth [7]: 87.2%
growth [8]: 80.1%
growth [9]: 18.2%
growth [10]: 24.5%

Fc1cc(C(F)(F)F)ccc1-c1cncnc1NC1CCCCCC1
growth [1]: 91.3%
growth [2]: 118%
growth [3]: 91%
growth [4]: 88.5%
growth [5]: 115%
growth [6]: 94.5%
growth [7]: 94.8%
growth [8]: 93.9%
growth [9]: 105%
growth [10]: 95.6%

CC(=O)c1nc2ccccc2n1CCNC(N)=O
growth [1]: 44.1%
growth [2]: 55.8%
growth [3]: 77.2%
growth [4]: 90.9%
growth [5]: 71.9%
growth [6]: 127%
growth [7]: 79.7%
growth [8]: 94.8%
growth [9]: 73.8%
growth [10]: 103%

N#CCCN1C/C(=C/c2ccc(Cl)cc2)C(=O)/C(=C/c2ccc(Cl)cc2)C1
growth [1]: 3.1% (active)
growth [2]: -52.8% (active)
growth [3]: -18.5% (active)
growth [4]: -94.3% (active)
growth [5]: -38.6% (active)
growth [6]: -22.3% (active)
growth [7]: -50% (active)
growth [8]: -53.4% (active)
growth [9]: -44.1% (active)
growth [10]: 2.04% (active)

COc1ccc(NC2=NC(C)(CO)CS2)cc1 (stereo not given)
growth [1]: 98.7%
growth [2]: 112%
growth [3]: 97.5%
growth [4]: 130%
growth [5]: 103%
growth [6]: 109%
growth [7]: 89.7%
growth [8]: -25.7% (active)
growth [9]: 101%
growth [10]: 90.3%

COc1ccc(-c2nn(-c3cccc(NC(=O)c4ccc(N5CCOCC5)c(C(F)(F)F)c4)c3)cc2-c2ccncc2)cc1Cl
growth [1]: 23.6%
growth [2]: 48.7%
growth [3]: 66.4%
growth [4]: 18.7%
growth [5]: 70.7%
growth [6]: 9.97% (active)
growth [7]: 41%
growth [8]: 67.8%
growth [9]: 65%
growth [10]: 53.5%

O=C(c1ccc(Cl)cc1Cl)N1CCOCC1
growth [1]: 89.1%
growth [2]: 112%
growth [3]: 98.5%
growth [4]: 116%
growth [5]: 98.1%
growth [6]: 140%
growth [7]: 96.9%
growth [8]: 96.6%
growth [9]: 103%
growth [10]: 112%

CCN1Cc2c(/C=C/c3ccccc3)nc3ccc(OC)cc3c2N(c2cccc(Cl)c2)C1
growth [1]: 51.1%
growth [2]: 95.9%
growth [3]: 74%
growth [4]: 107%
growth [5]: 102%
growth [6]: 92.8%
growth [7]: 75.1%
growth [8]: 41.5%
growth [9]: 78.4%
growth [10]: 57.8%

CN(CCc1ccccn1)c1ccccc1
growth [1]: 95.2%
growth [2]: 168%
growth [3]: 105%
growth [4]: 120%
growth [5]: 124%
growth [6]: 116%
growth [7]: 94.1%
growth [8]: 99.7%
growth [9]: 100%
growth [10]: 89.8%

CCOC(=O)C(CSC(c1ccccc1)(c1ccccc1)c1ccccc1)NC(=O)C(CSC(c1ccccc1)(c1ccccc1)c1ccccc1)NC(c1ccccc1)(c1ccccc1)c1ccccc1 (stereo not given)
growth [1]: 112%
growth [2]: 108%
growth [3]: 108%
growth [4]: 97.4%
growth [5]: 110%
growth [6]: 86.7%
growth [7]: 112%
growth [8]: 88.8%
growth [9]: 111%
growth [10]: 100%

O=C1/C(=C\c2ccc(F)cc2)CN(C(=O)c2ccc([N+](=O)[O-])cc2)C/C1=C\c1ccc(F)cc1
growth [1]: 1.96% (active)
growth [2]: 40.5%
growth [3]: 0.131% (active)
growth [4]: -2.85% (active)
growth [5]: 29.2%
growth [6]: 10.4%
growth [7]: 58%
growth [8]: 67%
growth [9]: 2.02% (active)
growth [10]: 7.31% (active)

COc1cc(-c2cc(/C=C3\C(=O)Nc4ccccc43)[nH]n2)cc(OC)c1OC
growth [1]: 31.7%
growth [2]: 1.21% (active)
growth [3]: 49.9%
growth [4]: 79.3%
growth [5]: 74.8%
growth [6]: 70.6%
growth [7]: 67.8%
growth [8]: 23%
growth [9]: 32.8%
growth [10]: 36.9%

CNc1ccc(CSc2ccc(C)cc2)cc1
growth [1]: 119%
growth [2]: 94.4%
growth [3]: 33.4%
growth [4]: 64.2%
growth [5]: 69.6%
growth [6]: 103%
growth [7]: 56.3%
growth [8]: 93%
growth [9]: 84.7%
growth [10]: 89.2%

O=C1c2ccc3c4c(ccc(c24)C(=O)N1CCNCc1ccccc1)C(=O)N(CCNCc1ccccc1)C3=O
growth [1]: 1.04% (active)
growth [2]: -68.4% (active)
growth [3]: 39.9%
growth [4]: 90.5%
growth [5]: 7.12% (active)
growth [6]: -28.2% (active)
growth [7]: -54.2% (active)
growth [8]: 95.8%
growth [9]: -62.3% (active)
growth [10]: -25.9% (active)

O=C1NC(=O)N(Cc2ccccc2)CC1Br (stereo not given)
growth [1]: 37.4%
growth [2]: 77.8%
growth [3]: 89.3%
growth [4]: 68%
growth [5]: 80.2%
growth [6]: 136%
growth [7]: 86.5%
growth [8]: 82.1%
growth [9]: 11.4%
growth [10]: 45.2%

N=C(N)c1ccc(-c2ccc(-c3ccccc3)o2)nc1
growth [1]: 30.2%
growth [2]: 91.9%
growth [3]: 50.2%
growth [4]: 106%
growth [5]: 91.2%
growth [6]: 81%
growth [7]: 92%
growth [8]: 94.6%
growth [9]: 97.9%
growth [10]: 81.1%

COC(=O)C1(C)Cc2cc(OC(C)=O)c(OC(C)=O)cc2N1 (stereo not given)
growth [1]: 16%
growth [2]: 79.7%
growth [3]: 101%
growth [4]: 61.8%
growth [5]: 87.5%
growth [6]: 121%
growth [7]: 91.3%
growth [8]: 19%
growth [9]: 87.3%
growth [10]: 35.6%

CCCCCCN1CCN(Cc2ccc(N(CC)CC)cc2)C(=O)C1=O
growth [1]: 11.7%
growth [2]: 10.1%
growth [3]: 44.4%
growth [4]: 7.71% (active)
growth [5]: 42.5%
growth [6]: 11.8%
growth [7]: -1.86% (active)
growth [8]: 33.7%
growth [9]: 9.15% (active)
growth [10]: 41.5%

O=C1N=NC2=C1c1c3ccccc3c(O)n1CC2
growth [1]: 93%
growth [2]: 109%
growth [3]: 107%
growth [4]: 106%
growth [5]: 108%
growth [6]: 99.4%
growth [7]: 94.9%
growth [8]: 8.27% (active)
growth [9]: 93.2%
growth [10]: 113%

CN(C)CCN=c1nc2c(c(N)n1-c1ccccc1)c(=S)n(-c1ccccc1)c(=S)n2-c1ccccc1
growth [1]: -11.4% (active)
growth [2]: -89.5% (active)
growth [3]: -13% (active)
growth [4]: -39.1% (active)
growth [5]: 24%
growth [6]: -61.5% (active)
growth [7]: -86.9% (active)
growth [8]: -74.6% (active)
growth [9]: -84.4% (active)
growth [10]: 18.8%
